Assay results published in PubChem BioAssay (NCATS).
Values joined by “and” are separate entries in the source; they are usually repeats but may differ in a detail not shown here. Equal values may be shown once. Results filed as inconclusive are left out. Values without a mark were called inactive. Active and inactive are the calls of the source. Calls come from the whole dose curve; as a rule, active = well fitted inhibition curve with a large enough effect; inconclusive = small, poorly fitted or top-dose-only effect; inactive = flat fitted curve, though single readings scatter. Non-standard residues stand in square brackets, D forms with d. Residues, ends and D or L forms follow the SMILES beside them. Orn = NCCC[C@H](N)C(=O)O

Tested on: KB-3-1
Experiment: Cytotoxic Profiling of Annotated Libraries Using Quantitative High-Throughput Screening (AID 1296008); note: nearly all actives have a fitted effect of over 60% in size
Conditions: Five cell lines viability, CellTiter-Glo ATP luminescence, 48-72 h; max response: active compounds read low
Procedure, shortened: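 Compounds were pin-transferred onto cells and incubated 48 or 72 hr at 37 degree Celsius, 95% humidity. CellTiter-Glo was added, plates sat 10 min at room temperature, then ATP-coupled luminescence was imaged as the viability read-out.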
% is set by controls: 0 for no effect and ±100 for the full control effect; potency is the fitted concentration of half-maximal effect.

Question: O=C(O)CCC(=O)C(=O)O was tested. Which max response did it give?
Answer: -11.9%

Question: How did the max response turn out when O=C(O)c1cc(=O)c2c3nc4ccccc4oc-3cc(=O)c2[nH]1 was run?
Answer: -4.67%

Question: Nc1c(N=Nc2ccc(-c3ccc(N=Nc4cc(S(=O)(=O)O)c5ccccc5c4N)cc3)cc2)cc(S(=O)(=O)O)c2ccccc12 was tested. Which max response did it give?
Answer: -9%

Question: With CC(C(=O)O)c1ccc(N2Cc3ccccc3C2=O)cc1 (stereo not drawn) as the molecule, how does the max response read?
Answer: -24.5%

Question: How did the max response turn out when O=S(=O)(O)O was run?
Answer: 5.37%

Question: Cc1c(C)c2c(c(C)c1O)CC[C@@](C)(CCC[C@H](C)CCC[C@H](C)CCCC(C)C)O2 was tested. Which max response did it give?
Answer: 4.35% and -16.8%

Question: How did the max response turn out when CCCC(=O)O[C@]1(C(=O)COC(C)=O)CC[C@H]2[C@@H]3C[C@H](F)C4=CC(=O)C=C[C@]4(C)[C@@]3(F)[C@@H](O)C[C@@]21C was run?
Answer: 20.2%

Question: Which max response does the source give for O=C(O)c1cc(O)c2c(c1)[O][Bi][O]2 here?
Answer: 2%

Question: How did the Potency turn out when O=C1C(=O)c2ncccc2-c2cccnc21 was run?
Answer: 4.61 µM (active)

Question: How did the max response turn out when C[C@]12CCC(=O)C=C1CC[C@@H]1[C@@H]2[C@@H](O)C[C@@]2(C)[C@H]1CC[C@]2(O)C(=O)COP(=O)(O)O was run?
Answer: 13.4%

Question: CC1=CCC(C(C)(C)O)CC1 (stereo not drawn) was tested. Which max response did it give?
Answer: 6.57%

Question: For CC(=O)N(CC(C)C(=O)O)c1c(I)cc(I)c(N)c1I (stereo not drawn), which max response is on record?
Answer: -8.47%

Question: With N[C@H](C(=O)O)[C@@H]1CC(Cl)=NO1 as the molecule, how does the Potency read?
Answer: 20.6 µM (active)

Question: For O=C(Nc1cccc(C(F)(F)F)c1)c1cc(Br)cc(Br)c1O, which Potency is on record?
Answer: 16.4 µM (active)

Question: Which max response does the source give for CC(=O)O[C@]1(C(C)=O)CC[C@H]2[C@@H]3CCC4=CC(=O)CC[C@]4(C)[C@@]3(F)[C@@H](O)C[C@@]21C here?
Answer: 28.7%

Question: C=CCSSSCC=C was tested. Which max response did it give?
Answer: -7.72%

Question: Which max response does the source give for CCOc1ccc2c(c1)C(C)=CC(C)(C)N2 here?
Answer: -2.71%

Question: How did the max response turn out when CCCCC(=O)O[C@]1(C(=O)CO)[C@H](C)C[C@H]2[C@@H]3CCC4=CC(=O)C=C[C@]4(C)[C@@]3(F)[C@@H](O)C[C@@]21C was run?
Answer: 32.2%

Question: For CC1(C)S[C@@H]2[C@H](NC(=O)Cc3ccccc3)C(=O)N2[C@H]1C(=O)O, which max response is on record?
Answer: -8.27%

Question: How did the max response turn out when OCCO[C@@H]1[C@@H](O)[C@H](O)[C@@H](CO)O[C@@H]1O was run?
Answer: 22%

Question: How did the max response turn out when NCc1ccccc1CC(=O)N[C@@H]1C(=O)N2C(C(=O)O)=C(CSc3nnnn3CC(=O)O)CS[C@H]12 was run?
Answer: -8.7%

Question: With CO[C@@H]1[C@@H](O[C@@H]2O[C@H](C)[C@@H](O[C@H]3C[C@@](C)(O)[C@@H](OC(=O)CC(C)C)[C@H](C)O3)[C@H](N(C)C)[C@H]2O)[C@@H](CC=O)C[C@@H](C)C(=O)/C=C/C2OC2C[C@@H](C)OC(=O)C[C@H]1OC(C)=O (stereo partly drawn) as the molecule, how does the max response read?
Answer: 20.2%

Question: How did the max response turn out when CN(C)CCCN1c2ccccc2C(C)(C)c2ccccc21 was run?
Answer: -18.4%

Question: Which max response does the source give for CC(=O)OCC(=O)[C@@]1(O)CC[C@H]2[C@@H]3C[C@H](C)C4=CC(=O)C=C[C@]4(C)[C@H]3[C@@H](O)C[C@@]21C here?
Answer: 15.9%

Question: O=C(O)C1CCCN1 (stereo not drawn) was tested. Which max response did it give?
Answer: 3.27%

Question: Which max response does the source give for CC1(C)C(C=C(Cl)Cl)C1C(=O)OCc1cccc(Oc2ccccc2)c1 (stereo not drawn) here?
Answer: -12.6%

Question: Which max response does the source give for CC1=C(/C=C/C(C)=C/C=C/C(C)=C/C=C/C=C(C)/C=C/C=C(C)/C=C/C2=C(C)CCCC2(C)C)C(C)(C)CCC1 here?
Answer: -7.35%

Question: Which max response does the source give for CCCC(=O)Nc1ncnc2c1ncn2[C@@H]1O[C@@H]2COP(=O)(O)O[C@H]2[C@H]1OC(=O)CCC here?
Answer: -5.3%

Question: How did the Potency turn out when COC(C(=O)C(O)C(C)O)C1Cc2cc3cc(OC4CC(OC5CC(O)C(O)C(C)O5)C(O)C(C)O4)c(C)c(O)c3c(O)c2C(=O)C1OC1CC(OC2CC(OC3CC(C)(O)C(O)C(C)O3)C(O)C(C)O2)C(O)C(C)O1 (stereo not drawn) was run?
Answer: 1.46 µM (active)

Question: With CC(=O)OCC(=O)[C@@]12OC3(CCCC3)O[C@@H]1C[C@H]1[C@@H]3CCC4=CC(=O)C=C[C@]4(C)[C@@]3(F)[C@@H](O)C[C@@]12C as the molecule, how does the max response read?
Answer: -4.92%

Question: With C[C@H](CCC(=O)O)[C@H]1CC[C@H]2[C@@H]3[C@H](O)C[C@@H]4C[C@H](O)CC[C@]4(C)[C@H]3CC[C@]12C as the molecule, how does the max response read?
Answer: 0.682%

Question: With CCC(=O)OCC(=O)[C@@]1(OC(=O)CC)[C@H](C)C[C@H]2[C@H]3[C@H]([C@@H](O)C[C@@]21C)[C@@]1(C)C=CC(=O)C=C1C[C@H]3Cl as the molecule, how does the max response read?
Answer: 31.3%

Question: Which max response does the source give for CC[C@@H](C(=O)[C@@H](C)[C@@H](O)[C@H](C)CCc1ccc(C)c(O)c1C(=O)O)[C@H]1O[C@](CC)([C@H]2CC[C@](O)(CC)[C@H](C)O2)C[C@@H]1C here?
Answer: 10.1%

Question: CC1(C)O[C@@H]2C[C@H]3[C@@H]4CCC5=CC(=O)C=C[C@]5(C)[C@H]4[C@@H](O)C[C@]3(C)[C@]2(C(=O)CO)O1 was tested. Which max response did it give?
Answer: -0.986%

Question: How did the max response turn out when IC(I)I was run?
Answer: 9.13%

Question: CO[C@H](C(=O)[C@@H](O)[C@@H](C)O)C1Cc2cc3cc(O[C@H]4C[C@@H](O[C@H]5C[C@@H](O)[C@H](O)[C@@H](C)O5)[C@@H](O)[C@@H](C)O4)c(C)c(O)c3c(O)c2C(=O)[C@H]1O[C@H]1C[C@@H](O[C@H]2C[C@@H](O[C@H]3C[C@](C)(O)[C@H](O)[C@@H](C)O3)[C@H](O)[C@@H](C)O2)[C@H](O)[C@@H](C)O1 (stereo partly drawn) was tested. Which Potency did it give?
Answer: 1.16 µM (active)

Question: With CC(=O)Oc1c(C)cc(OCC(O)CNC(C)C)c(C)c1C (stereo not drawn) as the molecule, how does the max response read?
Answer: 4.82%

Question: With CC(C)C[C@@H]1NC(=O)[C@H](CCCN)NC(=O)[C@H](C(C)C)NC(=O)[C@@H]2CCCN2C(=O)[C@@H](Cc2ccccc2)NC(=O)[C@H](CC(C)C)NC(=O)[C@H](CCCN)NC(=O)[C@H](C(C)C)NC(=O)[C@@H]2CCCN2C(=O)[C@@H](Cc2ccccc2)NC1=O (cyclo(V[Orn]L[dF]PV[Orn]L[dF]P)) as the molecule, how does the Potency read?
Answer: 0.82 µM (active)
